# Sampled rows, rich in hits. Any-hit rate of the full collection: about 5.4%.
# A3A deaminase: blocks human APOBEC3A ssDNA deamination | P31941 | recombinant A3A, FAM/TAMRA ssDNA deamination fluorescence | actives 0.41% (n = 330,000) | AID 493011 | inhibition, % at 20 µM;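 active means at least 40% inhibition at 20 µM here, with at most 30% in a related deaminase screen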;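 further: plate controls were A3A with DMSO for no effect and wells lacking A3A enzyme for full effect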
# Target sequence (P31941 whole entry, looked up): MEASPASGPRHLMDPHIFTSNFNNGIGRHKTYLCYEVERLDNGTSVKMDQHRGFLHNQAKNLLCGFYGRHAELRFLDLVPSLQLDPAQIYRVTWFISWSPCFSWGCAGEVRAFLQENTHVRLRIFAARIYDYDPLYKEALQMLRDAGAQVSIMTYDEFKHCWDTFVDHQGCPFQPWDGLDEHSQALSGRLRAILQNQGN
# aDG glyco act: alpha-DG glycosylation activation | Pro5-aDG cells, alpha-DG glycosylation AlphaScreen (IIH6); 0% Pro5, 100% B10-LARGE cell signal | actives 0.22% (n = 360,000) | activation, % at 10 µM;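 active means activation of at least 8% versus controls, or a plate z-score of at least 8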;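 further: Pro5 are CHO cells carrying HIG-tagged alpha-DG that lacks glycosylation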
# A3G deaminase: inhibitors of human APOBEC3G DNA deaminase | Q9HC16 | inhibition, % at 20 µM | actives 0.28% (n = 330,000) | recombinant A3G, ssDNA deamination FAM/TAMRA fluorescence;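 active means inhibition of at least 40% at 20 µM, with no more than 30% in the related APOBEC3A deaminase screen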;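 further: plate controls were DMSO wells with A3G for no effect and wells lacking A3G enzyme for full effect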
# rCAG binder: molecules binding r(CAG) RNA repeats; actives 1.3% (n = 370,000); inhibition, % at 3 µM; r(CAG) RNA repeat, TO-PRO-1 dye displacement fluorescence; AID 651821;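 active means inhibition above the plate cutoff, the mean of all test compounds on that plate plus 3 SD, cut at about 35% in these data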;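 further: 0% = DMSO alone and 100% = 100 µM mitoxantrone as full dye displacement; higher means more dye released from RNA so lower well fluorescence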
# ALR inh: human ALR oxidase inhibition via reduced H2O2. P55789. purified ALR, DTT oxidation, H2O2 HRP-luminol luminescence. inhibition, % (concentration not given with the values). actives 3.8% (n = 290,000);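 active means mean replicate inhibition above about 79%, with every replicate also reaching it, limit read from the data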
# PHOSPHO1 inh: blocks human PHOSPHO1 phosphatase activity | Q8TCT1 | inhibition, % at 13.3 µM | recombinant PHOSPHO1, absorbance phosphatase assay | AID 1565 | actives 1.1% (n = 290,000); in the data active means inhibition above about 60%
# Target sequence (Q8TCT1 whole entry, looked up): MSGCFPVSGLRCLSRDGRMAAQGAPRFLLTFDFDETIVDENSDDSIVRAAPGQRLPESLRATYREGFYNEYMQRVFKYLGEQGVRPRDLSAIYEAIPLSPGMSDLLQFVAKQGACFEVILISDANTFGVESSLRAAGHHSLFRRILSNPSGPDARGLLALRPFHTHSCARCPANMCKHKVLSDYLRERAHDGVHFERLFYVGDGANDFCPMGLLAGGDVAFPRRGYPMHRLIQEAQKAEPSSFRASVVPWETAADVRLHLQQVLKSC
# rCAG bind conf: r(CAG) RNA repeat binding, confirmation; shares compounds with rCAG binder; TO-PRO-1 dye displacement fluorescence; inhibition, % at 3 µM; actives 70% (n = 4,300);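 active means inhibition above a per-plate cutoff, the mean inhibition of sample wells plus 3 SD, cut at about 35% in these data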;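 further: loss of TO-PRO-1 fluorescence as compound displaces dye from 1x1 AA loop RNA; 0% = DMSO only wells and 100% = 100 µM mitoxantrone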
# DNA CAG counter: disrupts DNA CAG TO-PRO-1 complex, flagging rCAG hits. AID 652068. d(CAG) DNA oligo TO-PRO-1 dye displacement, fluorescence. shares compounds with rCAG binder. actives 94% (n = 4,300). inhibition, % at 3 µM;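 active means inhibition above its plate's cutoff, the mean test-well inhibition plus 3 SD, cut at about 4.8% in these data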;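 further: 0% = DNA dye mix with DMSO and 100% = 100 µM mitoxantrone; hits displace the dye from DNA and so lower well fluorescence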
# DNA CAG DR: counter-screen for rCAG binders: inhibitors of DNA CAG TO-PRO-1 complex; shares compounds with rCAG binder; DNA CAG/GTC duplex TO-PRO-1 dye displacement fluorescence; IC50, µM; actives 20% (n = 250); in the data active means IC50 below about 10 µM
# Starred values were filed as active, the others as inactive; i = inactive; · = no result given.
SMILES,A3A deaminase,aDG glyco act,A3G deaminase,rCAG binder,ALR inh,PHOSPHO1 inh,rCAG bind conf,DNA CAG counter,others
COc1ccc(/C=N/Nc2snc(SC)c2C#N)cc1OC,2.4,-0.2,-2.6,50.2*,8.4,-10.4,35.7*,11.0*,
COc1cc([N+](=O)[O-])cc(/C=N/NC(=O)C(C)Nc2cccc3ccccc23)c1O (configuration not stated),0.1,-0.1,0.8,79.2*,-51.6,0.3,66.7*,30.1*,
Nc1ccccc1Nc1cc(-c2ccccc2)nn1-c1cccc(Cl)c1,-1.9,-0.3,-5.6,8.5,-3.9,-1.3,·,·,
O=C(COc1ccc2c(-c3ccccc3)cc(=O)oc2c1)N[C@@H](Cc1c[nH]c2ccc(O)cc12)C(=O)O,-2.4,0.0,-7.8,36.7*,29.8,29.1,39.2*,12.9*,
O=C(COc1ccc2c(-c3ccccc3)cc(=O)oc2c1)NC(Cc1c[nH]c2ccccc12)C(=O)O (configuration not stated),-2.6,-0.1,-7.1,53.9*,·,·,49.4*,12.3*,
CCOC(=O)Cc1csc(NC(=O)CSc2nc(-c3ccccc3)c(C#N)c(=O)[nH]2)n1,1.3,0.0,-0.6,64.0*,98.3*,-35.4,56.8*,20.1*,
CCn1cnc2cc(NCc3nc4ccccc4n3C)ccc21,-1.9,0.1,-6.6,-5.2,32.7,-69.8,·,·,
O=[N+]([O-])c1ccccc1NC(=S)N/N=C/c1ccc(O)c(O)c1,0.0,0.6,-3.3,36.7*,70.3,-58.2,43.3*,22.7*,
Cc1ccc(-c2cc(C(=O)O)c3ccccc3n2)s1,2.4,-0.1,-3.4,5.3,23.2,35.1,·,·,
CNc1ccc(Br)cc(C(=O)/C=C/c2cc(OC)ccc2OC)c1=O,20.5,0.2,8.2,42.8*,48.6,-20.8,38.1*,16.3*,
CCOc1cc(/C=C2\SC(=N)N(c3nccs3)C2=O)ccc1OCCN1CCOCC1,-0.3,1.3,-1.7,38.5*,·,-22.6,36.6*,10.8*,
O=C(NNC(=O)c1ccco1)c1ccco1,·,1.1,·,0.9,·,·,·,·,
O=C(O)c1ccc(Nc2nc(-c3ccc([N+](=O)[O-])cc3)nc3ccccc23)cc1,-1.2,-0.3,-8.1,13.5,-0.5,32.7,·,·,
CCCCOc1ccc(C(=O)NC2CCCCN(CCC)C2=O)cc1 (configuration not stated),·,·,·,0.0,·,·,·,·,
O=C(O)/C=C/c1ccc(S(=O)(=O)Nc2ccccc2C(=O)Nc2ccc(F)cc2)cc1,-3.3,0.0,8.7,19.5,3.1,24.0,·,·,
CCOC(=O)c1c(NC(=O)CSc2ccccc2C(=O)O)sc(C)c1C,-0.9,-0.1,-7.1,39.6*,6.3,-17.4,40.9*,13.4*,
CCOc1ccc(NC(=O)CCN2CCN(S(=O)(=O)c3cc(Cl)ccc3OC)CC2)cc1,-1.6,0.2,-1.2,-4.3,-5.1,17.6,·,·,
O=C(O)Cn1cc(/C=c2/sc3nc4ccccc4n3c2=O)c2ccccc21,-0.4,-0.4,-5.3,52.0*,98.7*,-23.2,90.0*,72.8*,
CCOC(=O)[C@]12CCC=C1N(Cc1ccc(Cl)cc1Cl)C(=O)[C@H](CC(=O)N1CCN(C(=O)c3ccco3)CC1)C2,·,0.1,·,3.6,·,·,·,·,
Cc1ccc(S(=O)(=O)N2[C@@H](c3ccc(C(C)(C)C)cc3)C(C(=O)O)=CC[C@H]2c2ccc(C(C)C)cc2)cc1,-3.7,0.0,-8.7,90.5*,·,·,74.2*,44.5*,
CCc1nnc(NS(=O)(=O)c2ccc(NC(=O)c3ccc([N+](=O)[O-])s3)cc2)s1,·,-0.1,·,60.7*,·,·,48.4*,15.2*,
CC(c1ccccc1)n1cc(C(=O)N2CCCN(Cc3ccccc3)CC2)nn1 (configuration not stated),·,·,·,2.0,·,·,·,·,
[N-]=[N+]=NC(c1ccccc1)c1nc2ccccc2[nH]c1=O (configuration not stated),-1.0,0.5,-4.8,44.1*,-14.6,14.0,3.6,2.6,
CCN(c1ccccc1C)S(=O)(=O)c1nnc(NC(=O)c2ccco2)s1,7.8,-0.3,3.2,41.0*,20.1,29.8,26.4,6.9*,

# Screens from PubChem.
